aSyn UTR act = Activators working through SNCA 5'UTR binding (MLPCN); alpha-synuclein 5'UTR reporter, activators screen; activity score, % (tested at 7.5 µM), hits read low; 7.1% of 300,000 active; AID 1814; in the data active means activity score below about -60%
* marks the source's active call; other numbers are inactive results. The list is a sample of the results.

SMILES	aSyn UTR act
Cc1cccc(/C(N)=N/OC(=O)CCc2ccccc2)c1	-157*
Cc1cccc(N/N=C2/COC(C)(C)CC2=O)c1	-101*
COc1cccc(NC(=S)Nc2cccnc2)c1	-93*
COCCNC(=O)c1ccc2c3n(nc2c1)-c1ccc(C)cc1CO3	-151*
C=CCC1(CC=C)CCCN1C(=O)c1cc(COc2ccc(C)nc2)on1	-78*
CN(C)c1ccc(/C=N/NC(=S)NCc2ccco2)cc1	-127*
COc1cccc(/C=N/Nc2ncnc3scc(-c4ccccc4)c23)c1O	61
O=c1c2ccccc2oc2ccc(NCCCN3CCOCC3)cc12	-108*
Cc1nn(-c2ccccc2)c(Cl)c1/C=N/NC(=O)c1ccnn1C	-108*
CN(CCOC(=O)CN1C(=O)c2ccccc2C1=O)C1=NS(=O)(=O)c2ccccc21	-89*
CCCCC(=O)NC(c1ccc(C(C)C)cc1)c1ccc2cccnc2c1O (stereo not drawn)	112
O=C(NC(=S)Nc1ncccn1)c1ccc(F)cc1	-203*
c1ccc(CCNc2ccnc3cc4ccccc4cc23)cc1	117
O=C(Nc1ccc2nc3n(c(=O)c2c1)CCCCC3)c1c(F)ccc([N+](=O)[O-])c1F	85
O=C(c1cc(-c2ccccc2)on1)N1CCCc2ccccc21	-100*
CCCC(=O)NC(c1ccccc1OC)c1ccc2cccnc2c1O (stereo not drawn)	124
COc1ccc(-c2cc(-c3ccc(C)cc3)n[nH]2)c(O)c1	-144*
COc1ccc(-c2nnc(-c3ccc(F)cc3)o2)cc1	-152*
O=C(NC1=NCCS1)c1ccc(-c2ccc(Cl)cc2)o1	-191*
O=c1[nH]c2ccccc2nc1/C=C/c1ccc(F)cc1	-139*
N=c1n(CCN2CCOCC2)c2ccccc2n1CC(=O)c1ccc(Cl)c(Cl)c1	-66*
CCOC(=O)c1nc(N/N=C/c2ccccc2)sc1Br	-82*
Cc1cccc(NC(=S)Nc2ccccn2)c1	-71*
COC(=O)c1cnc(Oc2ccc(NC(=O)NC(=O)c3c(OC)cccc3OC)cc2)cc1C(F)(F)F	74
Cn1c(-c2ccc(C=O)s2)nc2ccccc21	-123*
SMILES	aSyn UTR act
Cc1ccc(Sc2ncccc2COC(=O)NC(C)C)cc1	-89*
CS(=O)(=O)c1nc(-c2ccc(F)cc2)cc(C(F)(F)F)n1	-126*
Cc1c(C(=O)C(=O)N2c3ccc(F)cc3CCC2C)c2ccccc2n1C (stereo not drawn)	62
Cc1ccc(/C(N)=N/OC(=O)Cc2ccccc2)cc1	-130*
CCOC(=O)c1sc(Nc2nc3c(OC)cccc3s2)cc1C	-196*
CCN(CC)C(=O)c1sc(NC(=O)c2ccc3c(c2)OCO3)c(C(N)=O)c1C	-105*
CC(C)CN1CCN(Cc2cnc(-c3ccc(Cl)cc3)nc2)CC1CCO (stereo not drawn)	-78*
O=C(N/N=C1/CC2C=CCC12)c1ccco1 (stereo not drawn)	-66*
CCCc1nnc(-c2ccc(OC)cc2)o1	-67*
O=C(Nc1ccc2c(c1)OCCO2)c1cc(F)c(F)cc1Cl	-195*
c1ccc(SCc2cc(-c3ccccc3)no2)cc1	-143*
CC(=O)c1sc(NC(=O)c2ccccc2C)nc1C	-88*
O=C(Nc1ccccc1OC(=O)c1ccc(Cl)cc1)c1ccc(Cl)cc1	-343*
COc1ccc(C(=O)Nc2nnc(-c3ccccc3)s2)cc1	-189*
CCC(=O)Nc1nc(C)c(-c2csc(Nc3ccccn3)n2)s1	-122*
Oc1c(N=NC(=S)Nc2ccccc2F)c2ccccc2n1Cc1ccccc1	72
COCCCn1c(SCC(=O)Nc2ccc(C(C)=O)cc2)nc2ccccc2c1=O	-84*
C=C1[C@@H](C)C2[C@H](Cc3ccccc3)NC(=O)[C@]23OC(=O)CC[C@H](O)CCC[C@H](C)C/C=C/[C@H]3[C@@H]1O (stereo partly drawn)	80
O=C(Nc1ccccc1)c1ccc(Br)o1	-73*
CC(C)Cc1nnc(NC(=O)C23CC4CC(CC(C4)C2)C3)s1	-103*
CCCCOC(=O)c1ccc(NC(=O)/C=C/c2cccs2)cc1	-88*
O=C(N/N=C/c1cc([N+](=O)[O-])ccc1O)c1cccc2cc[nH]c12	68
O=C(Nc1nnc(-c2ccc(Cl)cc2)o1)C1CCCCC1	-80*
COC(=O)c1c(NC(=O)CN2CCOCC2)sc2c1CCC(C)C2 (stereo not drawn)	-123*
CC1CCc2c(sc(NC(=S)NC(=O)c3ccccc3)c2C#N)C1 (stereo not drawn)	-74*
SMILES	aSyn UTR act
COc1ccc(C(=O)n2c(-c3ccco3)nc3ccccc32)cc1	-100*
COc1ccccc1-n1cc([C@@H]2C[C@H]3CN(c4ccccc4)C(=O)[C@]34CCCN24)cn1	-362*
CC(Cc1cccs1)NC(=O)Nc1ccc([N+](=O)[O-])cc1 (stereo not drawn)	-75*
CCOc1ccc(-c2nnc(NC3=NCCCCC3)o2)cc1	-117*
C=CCNC(=O)C1CC(=O)N(c2ccc(OCc3ccccc3Cl)cc2)C1 (stereo not drawn)	-111*
O=C(C#Cc1ccccc1)Nc1ccc(F)cc1	-195*
O=C(Nc1ccccc1)Nc1c(F)cccc1F	-66*
O=C(CN1C(=O)C2C3C=CC(C3)C2C1=O)Nc1ccc2c(c1)OCCO2 (stereo not drawn)	-116*
O=C(N/N=C/c1ccccc1F)c1cccc2ccccc12	-87*
Cc1ccc(CSc2nccc(-c3c(C)nc4ccccn34)n2)cc1	-70*
CCCN(CCC)CCNC(=O)c1cc2c(-c3ccccc3F)nn(C)c2s1	-62*
O=C(/C=C/c1ccc(-c2ccccc2[N+](=O)[O-])o1)c1ccccc1	-120*
CS(=O)(=O)c1ccc2nc(NC(=O)c3cccc([N+](=O)[O-])c3)sc2c1	-136*
COc1ccccc1NC(=O)Nc1nc2ccc(S(N)(=O)=O)cc2s1	-183*
c1ccc2[nH]c(NN=C3CCCCCC3)nc2c1	-114*
Cc1ccc(N=C2C(=S)N(c3ccc(C)cc3)C(=N)N2/N=C/c2ccc(Cl)cc2)cc1	-156*
COC(=O)/C(=C/Nc1cccc2ccccc12)[N+](=O)[O-]	-68*
CCN(CC)C(=O)Cn1cc(S(=O)(=O)CC(=O)Nc2ccc3c(c2)OCCO3)c2ccccc21	-82*
O=C(Nc1cccnc1)c1ccc([N+](=O)[O-])o1	-202*
COc1cccc(/C=N/Nc2nc(Nc3ccc([N+](=O)[O-])cc3)nc(N3CCCC3)n2)c1O	65
N=c1c2c(-c3ccccc3)c(-c3ccccc3)n(Cc3ccccc3)c2ncn1CCO	61
COc1ccccc1/C=C/C(=O)Nc1cccnc1	-76*
O=C(Nc1ccccc1F)Nc1ccc([N+](=O)[O-])cc1Cl	-125*
CC(C)CSC1=NSC2=NC(=O)/C(=C\c3cccs3)C(=N)N12	-69*
CSc1ccccc1NC(=S)Nc1cccc(C(F)(F)F)c1	-64*
SMILES	aSyn UTR act
O=C1/C(=C/c2ccccc2)Oc2cc(OC(=O)N3CCOCC3)ccc21	-110*
O=C(NC(=S)Nc1cccnc1)c1cc2ccccc2o1	-66*
O=C(CSc1ccccn1)Nc1ccc2c(c1)OCCO2	-65*
COc1ccc(C(=O)Nc2ccc3c4c(cccc24)CC3)cc1	-84*
N/C(=N\OC(=O)/C=C/c1ccccc1)c1ccccc1	-243*
COc1ccc(OCc2cc(C(=O)N(C)Cc3cc(C4CC4)n[nH]3)no2)c(Cl)c1	-189*
Cc1cc(N2CCN(c3ccc([N+](=O)[O-])c4cccnc34)CC2)c2ccccc2n1	84
O=C(Nc1ccc(Nc2ccccc2)cc1)c1ccccc1	-176*
CCn1ccc(C(=O)Nc2ccccc2Cl)n1	-96*
NC(=Nc1ccccc1)NC(=O)c1nc(Cl)c(N)nc1N	-126*
CN(C)c1ccc(NC2=C(Cl)C(=O)c3ccccc3C2=O)cc1	-116*
C/C(=N\NC(=O)c1ccccc1)c1ccc(N2CCCCC2)cc1	-86*
Cc1cccn2cc(-c3ccc4c(c3)NC(=O)CO4)nc12	-97*
Cc1cc(C)c2c(N)c(C(=O)Nc3ccc([N+](=O)[O-])cc3)sc2n1	-144*

Screening data as filed in PubChem BioAssay.
